Screening data: PubChem, National Center for Advancing Translational Sciences (NCATS)
12-LOX inh – ALOX12 (human) lipoxygenase inhibition. P18054. purified 12hLO, xylenol orange hydroperoxide absorbance. Potency, µM (top dose mostly 108 µM), for the others: top-dose activity change, negative = inhibition, usual class: inhibitors. actives 1.1% (n = 580,000); active = well fitted curve in the direction sought with a large enough effect; inconclusive = small, poorly fitted or top-dose-only effect, or another doubt; inactive = no such curve, though single readings can be large; an effect the other way counts as inactive or inconclusive; also: % is scaled to controls: 0 for no effect and ±100 for the full control effect
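Hydroperoxide product was detected by ferrous iron/xylenol orange as the 573 to 405 nm absorbance ratio. Arachidonic acid at 40 uM (final) was turned over for 30 min at room temperature by 150 nM human 12hLO, pH 7.0 Hepes buffer, after 15 min compound preincubation.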
TDP1 block – inhibitors of human tyrosyl-DNA phosphodiesterase TDP1; actives 0.28% (n = 350,000); Potency, µM (top dose mostly 130 µM), for inactives: at the top dose activity change, negative = inhibition, usual class: inhibitors; recombinant TDP1, AlphaScreen DNA substrate cleavage; AID 485290; active = well fitted curve in the direction sought with a large enough effect; inconclusive = small, poorly fitted or top-dose-only effect, or another doubt; inactive = no such curve, though single readings can be large; an effect the other way counts as inactive or inconclusive; also: % is scaled to controls: 0 for no effect and ±100 for the full control effect; nearly all actives have a fitted effect of over 40% in size
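Here, a 5' biotin and 3' phosphotyrosine-FITC DNA oligonucleotide reports Tdp1 activity: intact substrate bridges AlphaScreen beads, while cleavage leaves a 3' phosphate and drops signal. All incubations at room temperature.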
Rango dissoc inh – inhibitors of RanGTP-induced Rango-importin beta complex dissociation. O95149+P62826. actives 0.071% (n = 340,000). Biochemical FRET Rango-importin beta, RanGTP-induced dissociation. AID 540253. Potency, µM (titrated, usually from 46.1 µM), for inactives: top-dose activity change, negative = inhibition; also: % of control where 0% means no effect; nearly all actives have a fitted effect of over 45% in size
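Recombinant Rango FRET biosensor (EYFP–snurportin 1 IBB–cerulean CFP10) at 0.1 uM premixed with 0.25 uM importin beta in PBS, 1 mM DTT, 0.02% Tween-20, 0.1% BSA. Compound added 5 min; RanGTP-RCC1 (0.6 uM Ran, 2 mM GTP, 0.2 uM RCC1) then triggers release, read at 45 min.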
Rango-impB inh – prevents formation of the Rango-importin beta complex; Rango CFP/YFP FRET sensor + importin beta, 45 min; actives 0.031% (n = 340,000); Potency, µM (highest dose often 92.2 µM), for inactives: at the top dose inhibition of complex formation; Q14974;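 also: 0% = DMSO wells and 100% = buffer wells lacking importin beta; nearly all actives have a fitted effect of over 15% in size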
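Inhibition scored from the CFP 486 nm/YFP 530 nm FRET ratio 45 min after adding 0.125 microM importin beta to 50 nM Rango biosensor preincubated 5 min with compound (room temperature, PBS with DTT, Tween-20, BSA). No-importin wells as positive control.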
PTAP TSG101 blk – blocks PTAP/TSG101 interaction to inhibit HIV-1 budding; AID 493005; Potency, µM (doses to about 115 µM), inactives show at the highest dose activity change, negative = inhibition, usual class: inhibitors; Fluorescence polarization, FITC-PTAP peptide / Tsg101 binding; 340,000 tested, under 10 active; Q99816; active = well fitted inhibition curve with a large enough effect in the main read-out, with a control signal flat, not every such curve was filed as active; inconclusive = small, poorly fitted or top-dose-only effect, or effect the other way, or a change in a side signal; inactive = no such curve, though single readings can be large or run the other way; also: % of control where 0% means no effect
Target sequence (Q99816 whole entry, looked up): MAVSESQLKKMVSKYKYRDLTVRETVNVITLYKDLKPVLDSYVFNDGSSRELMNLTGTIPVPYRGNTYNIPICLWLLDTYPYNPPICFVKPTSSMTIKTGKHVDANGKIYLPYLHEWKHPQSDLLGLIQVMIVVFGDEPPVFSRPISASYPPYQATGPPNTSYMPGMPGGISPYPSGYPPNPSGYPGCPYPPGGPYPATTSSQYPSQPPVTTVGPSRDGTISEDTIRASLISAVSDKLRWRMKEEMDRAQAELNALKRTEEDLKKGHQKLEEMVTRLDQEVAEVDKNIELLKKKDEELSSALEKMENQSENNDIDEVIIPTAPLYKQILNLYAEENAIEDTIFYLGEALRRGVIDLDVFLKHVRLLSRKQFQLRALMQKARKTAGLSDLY
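Compounds were pin-transferred onto Tsg101 binding domain (10 uM final) in HEPES pH 7.5 buffer, then FITC-PTAP peptide was added at 50 nM final. After 20 min at RT, polarization reported peptide displacement across a qHTS concentration series.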
ClpP mod – qHTS Assay for Activators of ClpP; ATP-dependent Clp protease proteolytic subunit (Bacillus subtilis (strain 168)), P80244; purified B. subtilis ClpP, FRET peptide cleavage, 20 min; Potency, µM (series often up to 57.5 µM), for inactives: at the highest dose activity change, negative = active; actives 1.9% (n = 340,000); AID 651965, 2013; active = well fitted falling curve with a large enough effect; inconclusive = small, poorly fitted or top-dose-only effect; inactive = no such curve, though single readings can be large or run the other way; also: the source files actives as falling curves though it sought activators and does not explain the sign; nearly all actives have a fitted effect of over 65% in size
Target sequence (P80244 whole entry, looked up): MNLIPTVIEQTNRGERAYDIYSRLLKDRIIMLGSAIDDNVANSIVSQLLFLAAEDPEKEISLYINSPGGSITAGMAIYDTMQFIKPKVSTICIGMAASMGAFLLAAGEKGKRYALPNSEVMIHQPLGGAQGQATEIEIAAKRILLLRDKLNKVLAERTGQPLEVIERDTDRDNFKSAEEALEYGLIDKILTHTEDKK
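ClpP 10 microg/mL final, pH 8 Tris/KCl buffer with BSA, glycerol, Tween-20; compound pinned in; FRET-FV substrate; RT 20 min; Ex320/Em430; ΔFRET vs ADEP 5.8 microM, DMSO, no enzyme.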
Active calls of the source: *; ? = inconclusive; . = not tested or not shown; [ ] = remark or other dose. An excerpt weighted towards active compounds, which were near 2.4% of everything screened. Unless noted, calls follow the shape of the full dose curve. Potency is read from the fitted curve at half-maximal effect.

SMILES	12-LOX inh	TDP1 block	Rango dissoc inh	Rango-impB inh	PTAP TSG101 blk	ClpP mod
O=C(CC[C@H]1NC(=O)c2ccccc2NC1=O)Nc1nc2c(s1)CCC2	-4.7%	.	.	.	.	.
COc1cc(OC)c(NC(=O)Cn2nc3ccc(SC4CCCCC4)nn3c2=O)cc1Cl	-2.0%	.	.	.	.	.
c1cncc(-c2[nH]ncc2CNCc2cccs2)c1	7.08µM*	.	.	.	.	.
Cn1cc(CN2CCOC[C@H]2c2ncc(-c3ccc(S(C)(=O)=O)cc3)[nH]2)c2ccccc21	33.9%	.	.	.	.	.
CC1CCN(CCNC(=O)c2ccc(Cn3c(SCc4ccccc4)nc4cccnc43)cc2)CC1	-9.7%	1.0%	.	.	.	15.8µM*
Cc1cccc(NS(=O)(=O)c2ccc(Oc3ccccc3)cc2)n1	-12.8%	2.1%	-2.6%	-0.3%	-5.7%	22.4µM*
CC[C@@]1(O)CCN(C(=O)c2cnc(N3CCOCC3)nc2)C[C@H]1O	-2.0%	.	.	.	.	.
O=C(NC1CCCc2c1[nH]c1ccccc21)c1ccncc1 (stereo not drawn)	-4.1%	.	.	.	.	.
c1ccc(-c2cc(-c3ccncc3)nc3ccc4ccccc4c23)cc1	-4.8%	2.7%	17.0%	4.5%	-0.4%	22.4µM*
COc1ccc(NC(=O)c2ccccc2-c2ccc(C(F)(F)F)cc2)cc1S(=O)(=O)N1CCOCC1	-4.5%	1.9%	12.1%	2.6%	-0.9%	-7.9%
CCN1CCN(CCOc2ccc3c(=O)c(-c4ccc(Cl)cc4)coc3c2)CC1	17.8µM*	.	.	.	.	.
c1csc(-c2ncc3ccccn23)c1	-37.8%	2.6%	-8.6%	?	-2.4%	31.6µM*
CSc1nsc(/C=C/Nc2ccc(O)cc2C)c1C#N	35.5µM*	10.8%	?	?	20.2%	-0.8%
Cc1c2c(=O)n(-c3ccc(Cl)cc3)[nH]c2cc(=O)n1Cc1ccc(F)cc1	-13.1%	.	.	.	.	.
N#C/C(=C/c1ccc(OC(F)F)cc1)C(=O)N(C1CCCCC1)C1CCCCC1	-29.0%	.	.	.	.	.
Cc1ccc(S(=O)(=O)NC[C@H]2O[C@@H](CO)[C@@H](O)[C@H]2N2CCN(c3cccc(C(F)(F)F)c3)CC2)cc1	15.8µM*	.	.	.	.	.
COc1cc(/C=C/C(=O)OCC(=O)N2CCc3ccccc32)cc(OC)c1OC	6.7%	.	.	.	.	3.5%
CCCNC(=O)c1cc(-c2ccc(OC)cc2OC)nc2ccccc12	12.6µM*	.	.	.	.	.
CC(C)c1[nH]c(=O)c(C#N)c2c1COC(C)(C)C2	-0.9%	0.0%	-0.7%	-0.2%	-5.1%	31.6µM*
Cc1ccc(OCC(=O)N2CCOCC2)cc1C	-2.4%	5.6%	-5.7%	1.5%	0.2%	-1.9%
Cc1cc(C)c2c(N)c(-c3nc4ccccc4[nH]3)sc2n1	2.0%	-1.0%	?	?	0.4%	-15.9%
CCN(CC)c1ccc2cc(-c3nc(-c4cccs4)no3)c(=O)oc2c1	-19.8%	-5.1%	.	.	.	?
O=C(CCCCCNC(=O)c1ccccc1)N/N=C/c1ccco1	-12.1%	39.8µM*	13.2%	-2.4%	-8.3%	.
Cc1nc(C)c(C(=O)NCC2Cn3cccc3C(=O)N2CC(C)C)s1 (stereo not drawn)	87.4%	.	.	.	.	.
O=C(O)C1CC(O)CN1S(=O)(=O)c1ccc2ccccc2c1 (stereo not drawn)	-4.1%	0.4%[56.1 µM]	0.9%	0.9%	-3.7%	1.1%
